The source of these data is PubChem BioAssay (Tox21).

Inconclusive results are not listed. Entries that show only a call come without a potency. Calls of active or inactive are those of the source. Calls come from the whole dose curve; as a rule, active = well fitted inhibition curve with a large enough effect in the repeat runs; inconclusive = weak or mixed curves; inactive = no such curve, though single readings can be large or run the other way.
Potency is the fitted concentration of half-maximal effect.

Chain of Cytochrome P450 2C19 (Homo sapiens) (P33261 whole entry, looked up): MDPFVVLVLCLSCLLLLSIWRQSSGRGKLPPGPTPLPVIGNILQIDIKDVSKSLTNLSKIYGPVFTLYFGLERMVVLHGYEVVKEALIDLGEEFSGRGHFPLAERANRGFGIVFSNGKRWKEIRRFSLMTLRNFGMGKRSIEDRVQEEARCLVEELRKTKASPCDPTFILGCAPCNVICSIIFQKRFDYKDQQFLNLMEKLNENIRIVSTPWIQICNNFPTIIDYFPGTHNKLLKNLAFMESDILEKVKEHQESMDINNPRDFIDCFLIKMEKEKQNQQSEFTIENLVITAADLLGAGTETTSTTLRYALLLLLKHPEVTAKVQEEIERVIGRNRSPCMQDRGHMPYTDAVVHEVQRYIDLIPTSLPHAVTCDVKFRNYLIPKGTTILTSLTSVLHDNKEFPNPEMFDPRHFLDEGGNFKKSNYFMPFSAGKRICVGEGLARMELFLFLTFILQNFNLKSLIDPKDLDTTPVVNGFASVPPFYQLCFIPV

The assay concerns the target Cytochrome P450 2C19 (Homo sapiens) (UniProt P33261). Description: Cytochrome P450 Family 2 Subfamily C Member 19 (CYP2C19) small molecule antagonists: luciferase reporter qHTS assay (AID 1671197). Note: nearly all actives have a fitted effect of over 65% in size. The following applies: P450-Glo CYP2C19 enzyme, luciferin luminescence, 1 h; series mostly up to 115 µM. The source says:
National Center for Advancing Translational Sciences [NCATS]
U.S. Environmental Protection Agency [EPA]
National Institutes of Environmental Health Sciences [NIEHS]
National Toxicology Program [NTP]
U.S. Food and Drug Administration [FDA]
Cytochrome P450 (CYP) enzymes are membrane-bound hemeproteins that play a key role in metabolism of drugs and xenobiotics. Evaluation of the effect of chemicals on CYP isozymes is useful to minimize the adverse drug reactions and toxicities in drug development process. Tox21 chemicals were tested for their effect on CYP enzyme activities by using P450-Glo (TM) screening systems (Promega Corporation, Madison, WI). These systems provide a luminescent method containing proluciferin substrates and are converted to luciferin products by CYP isozymes. The luciferin products formed are detected with a luciferin detection reagent, and the amount of light produced is proportional to CYP activity. P450-Glo (TM) CYP2C19 screening system (Catalog. No. V9880) was used to detect the compounds that interfere in CYP2C19 activity. The positive control compound used for CYP2C19 assay is ketoconazole (Sigma-Aldrich, St. Louis, MO).
Tox21 Assay Protocol Summary:
Two ul of enzyme-substrate mix was dispensed into medium binding white/solid 1536-well plates (Greiner Bio-One North America Inc., Monroe, NC) using a BioRaptr Flying Reagent Dispenser (FRD, Beckman Coulter, Brea, CA). Compounds dissolved in DMSO and positive control (ketoconazole) were transferred to the assay plates at 23 nl using a Pintool station (Wako, San Diego, CA). The assay plates were incubated at room temperature for 10 min. Then 2 ul of NADPH regeneration solution was added to each well of the assay plates using an FRD and incubated at 37C for 1 h. The reaction was stopped by adding 4 ul of detection reagent using an FRD and after 20 min incubation at room temperature the luminescence signal was measured using a ViewLux plate reader (Perkin Elmer, Shelton, CT). Data were expressed as relative luminescence units.
Regarding `O=C(CCCN1CCC(n2c(=O)[nH]c3ccccc32)CC1)c1ccc(F)cc1`, the Potency entry is “inactive”.
As for `CC(C)CC(N(C)C)C1(c2ccc(Cl)cc2)CCC1` (stereo not given), the Potency was 9.77 µM (active).
As to `N#CCCC#N`, the Potency entry was “inactive”.
In the case of `CC1CCC(=O)O1` (stereo not given) it was “inactive”; in that of `Cc1ccccc1CO[C@@H]1C[C@@]2(C(C)C)CC[C@]1(C)O2`, 5.64 µM (active); in that of `O=C(CCN1CC1)OCC(CO)(COC(=O)CCN1CC1)COC(=O)CCN1CC1`, “inactive”.
The result for `c1ccc(N2CCNCC2)cc1` reads “inactive”; that for `COC(=O)c1c(C(F)F)nc(C(F)(F)F)c(C2=NCCS2)c1CC(C)C`, 5.03 µM (active).
The result for `CCC(Cl)[N+](=O)[O-]` (stereo not given) reads “inactive”.
As to `NC(=O)O`, the Potency result is “inactive”.
The result for `CCN(CC)C(=O)[C@@H]1C=C2c3cccc4[nH]cc(c34)C[C@H]2N(C)C1` reads 165 µM (active).
In the case of `Cc1ncc2n1-c1ccc(Cl)cc1C(c1ccccc1F)=NC2`, the Potency is 15.5 µM (active).
Consider `COc1cc(OC)nc(NC(=O)NS(=O)(=O)c2ncccc2C(=O)N(C)C)n1`, for which the Potency entry is “inactive”.
In the case of `BrCCCCCCBr` it was 25.2 µM (active).
With `COC(C)(C)C`, the Potency entry was “inactive”.
In the case of `CC(C)(C)C(=O)C(Oc1ccc(Cl)cc1)n1cncn1` (stereo not given), the Potency was 3.17 µM (active).
With `CCC(C)(C)c1cc(-n2nc3ccccc3n2)c(O)c(C(C)(C)CC)c1`, the Potency is 20.3 µM (active).
The result for `O=C(O)c1cccc(Cl)c1` reads “inactive”; that for `Cc1nnc2n1-c1sc(CCC(=O)N3CCOCC3)cc1C(c1ccccc1Cl)=NC2`, “inactive”; that for `ClCCCN1CCN(c2cccc(Cl)c2)CC1`, 8.71 µM (active).
The result for `ClC(Cl)(Cl)C(Cl)(Cl)Cl` reads “inactive”.
In the case of `COc1ncc(F)c2nc(S(=O)(=O)Nc3c(F)cccc3F)nn12` it was “inactive”; in that of `ClCC(Cl)(Cl)Cl`, “inactive”.
With `O=[N+]([O-])c1cccc(O)c1`, the Potency result is “inactive”.
The result for `COc1cccc(C(=O)NN(C(=O)c2cc(C)cc(C)c2)C(C)(C)C)c1C` reads 3.56 µM (active); that for `Clc1ccccc1N1CCNCC1`, “inactive”.
In the case of `CCCSP(=O)(OCC)Oc1ccc(Br)cc1Cl` (stereo not given) it was 3.45 µM (active); in that of `CS(=O)(=O)c1cc(C(F)(F)F)ccc1C(=O)c1cnoc1C1CC1`, 56.4 µM (active); in that of `CCOC(=O)/C=C(C)/C=C/C[C@@H](C)CCCC(C)C`, 28.3 µM (active).
The result for `C[C@H]1CCC[C@H](O)CCCCCc2cc(O)cc(O)c2C(=O)O1` reads 22.6 µM (active).
As to `Fc1ccc(C2(Cn3cncn3)OC2c2ccccc2Cl)cc1` (stereo not given), the Potency was 0.252 µM (active).
Regarding `[As]#[In]`, the Potency result is “inactive”.
With `C[N+](C)=CCl`, the Potency entry is “inactive”.
Turning to `Cc1coc2c1CCC(C)C2` (stereo not given), the Potency is 73.4 µM (active).
Turning to `c1coc(-c2nc3ccccc3[nH]2)c1`, the Potency is 28.3 µM (active).
Turning to `CCS(=O)(=O)C(C)(C)S(=O)(=O)CC`, the Potency entry is “inactive”.
The result for `COC(=O)C(C)Oc1ccc(Oc2ccc(Cl)cc2Cl)cc1` (stereo not given) reads 5.64 µM (active); that for `CN1CCN(C(=O)O[C@H]2c3nccnc3C(=O)N2c2ccc(Cl)cn2)CC1`, “inactive”.
The result for `CCOc1nc(C(Cl)(Cl)Cl)ns1` reads “inactive”.
Turning to `CN1CCC(O)(c2ccc(F)cc2)C(C(=O)c2ccc(F)cc2)C1` (stereo not given), the Potency entry was “inactive”.
